The source of these data is PubChem BioAssay (NCI).

Experiment in all cases: NCI-60 one-dose screen, 48 h (100 = growth as untreated, 0 = no growth, -100 = all killed)
Assay [1] relates to T-47D breast. The conditions noted are these: 10 µM.
Assay [2] deals with MDA-MB-435 melanoma. The conditions noted are these: 10 µM unless noted.
In assay [3] the test system is SW-620 colon. The conditions noted are these: 10 µM unless noted.
For assay [4], the system named is MCF7 breast. The conditions noted are these: 10 µM unless noted.
The subject of assay [5] is HCT-116 colon. The following applies: 10 µM unless noted.
Assay [6] has as its system HCC-2998 colon. The following applies: 10 µM unless noted.
The test system of assay [7] is KM12 colon. The following applies: 10 µM unless noted.
In assay [8] the test system is BT-549 breast. The conditions noted are these: 10 µM unless noted.

Compounds without any hit were thinned out: in the full panel of roughly 83,000, 20% have a hit.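 Compound tested at a single concentration for 48 hours in 96-well plates; a percent growth value below 10 was scored as active.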 Values without a mark were called inactive. The source made the active and inactive calls.

Consider `COc1ccc(Nc2nc(NCCNc3ccnc4cc(Cl)ccc34)nc(N3CCOCC3)n2)cc1`, for which the growth is 110% in assay [1]; 11.1% in assay [2]; 27.2% in assay [3]; 56.2% in assay [4]; 41.8% in assay [5]; 0.682% (active) in assay [6]. Moreover, in assay [7], the growth was 51.5%.
Regarding `O=C(Nc1ccccc1)Oc1cccc2cccnc12`, the growth in assay [1] is 31.5%; in assay [8], 102%; in assay [2] it was 97%; in assay [3] it was 48.2%; in assay [5], 1.27% (active); in assay [7] it was 108%.
With `O=C1NC(=O)C2(CCCC2C(=O)O)N1` (stereo not given), the growth was 106% in assay [1]; 102% in assay [8]; 105% in assay [2]; 108% in assay [3]; 96.2% in assay [4]; 98.4% in assay [5]. Besides, the growth in assay [7] is 113%.
For `O=C1c2cc(S(=O)(=O)O)ccc2C(=O)c2c1cccc2[N+](=O)[O-]`, the growth in assay [1] is 103%; in assay [2] it was 105%; in assay [3] it was 110%; in assay [4] it was 101%; in assay [5], 106%; in assay [6], 110%. Besides, in assay [7], the growth is 104%.
Consider `CCOC(=O)C(CC(c1ccccc1)N1CCCCC1)[N+](=O)[O-]` (stereo not given), for which the growth in assay [1] is 59.1%; in assay [2] it was 93.7%; in assay [3], 84.9%; in assay [4] it was 63.3%; in assay [5] it was 54.8%; in assay [6], 108%. In addition, the growth in assay [7] is 37.8%.
Consider `CC(=O)c1cc(C)c(OC(=O)c2ccccc2)c(C)c1`, for which the growth in assay [1] was 74.9%; in assay [2], 95.2%; in assay [3], 103%; in assay [4], 105%; in assay [5] it was 93.7%; in assay [7], 104%.
Take `C=C1CC[C@@H]2[C@@](C)(CCC[C@]2(C)C(=O)O)[C@@H]1CC[C@H](CO)CCO`: the growth is 90.5% in assay [1]; 109% in assay [2]; 114% in assay [3]; 101% in assay [4]; 107% in assay [5]; 108% in assay [6]. For the same compound, the growth in assay [7] is 102%.
Consider `C=C[C@H]1C[C@@H]2C[C@@H]3[C@H]4C/C=C\C(=O)NCCCC5NC(=O)C(=C(O)/C=C/[C@@H]4CC(=O)[C@H]3[C@@H]2[C@H]1C)C5=O` (stereo not given in full), for which the growth in assay [1] is -53.5% (active); in assay [2], -19.2% (active); in assay [3], -58.2% (active); in assay [4], -63.8% (active); in assay [6], -30% (active); in assay [7] it was -17.4% (active).
Turning to `O=C(CC(O)c1ccccc1)Nc1ccccn1` (stereo not given), the growth was 94.1% in assay [1]; 97.9% in assay [2]; 109% in assay [3]; 103% in assay [4]; 97.6% in assay [5]; 103% in assay [7].
As for `CN1CCN(C(=O)OCCOCCOC(=O)N2CCN(C)CC2)CC1`, the growth in assay [1] was 109%; in assay [2], 98.9%; in assay [3], 117%; in assay [4] it was 102%; in assay [5] it was 94.8%; in assay [6], 98.4%. Further, in assay [7], the growth is 104%.
`Cc1ccc(S(=O)(=O)N2CCc3ccc(O)c4c3C2CCc2ccccc2-4)cc1` (stereo not given): the growth in assay [1] was 94%; in assay [2], 97.7%; in assay [3] it was 102%; in assay [4], 103%; in assay [5] it was 108%; in assay [6] it was 104%. In addition, the growth in assay [7] is 95.2%.
Take `O=C1/C(=C/c2ccccc2F)CNC/C1=C\c1ccccc1F`: the growth in assay [1] is 9.26% (active); in assay [2] it was -56.7% (active); in assay [3] it was -49.8% (active); in assay [4], -47% (active); in assay [5], -81.8% (active); in assay [6], -89.2% (active). The growth in assay [7] is -80.1% (active).
With `Cc1nc(NC(=O)COc2cccc(/C=C3\COc4ccccc4C3=O)c2)sc1C`, the growth is 53.2% in assay [1]; -44.5% (active) in assay [2]; -100% (active) in assay [3]; -58.7% (active) in assay [4]; -88.4% (active) in assay [5]; -92.4% (active) in assay [7].
Take `O=C1N/C(=C\c2ccccc2)c2ncccc21`: the growth in assay [1] was 79.5%; in assay [2] it was 109%; in assay [3] it was 113%; in assay [4], 80%; in assay [5], 101%; in assay [6], 109%. For the same compound, the growth in assay [7] was 97.2%.
On to `COc1cc(/C=C/C(=O)C(=Cc2ccc(F)c(F)c2)C(=O)/C=C/c2ccc(O)c(OC)c2)ccc1O`, for which the growth in assay [1] was 44.1%; in assay [2], 0.136% (active); in assay [3], -44.7% (active); in assay [4], 35.8%; in assay [5], -76.5% (active); in assay [6], -71.9% (active). In addition, the growth in assay [7] was 1.53% (active).
Consider `COc1ccc(OC2=CC(=O)c3ccc(C)nc3C2=O)cc1`, for which the growth in assay [1] was 79.9%; in assay [2] it was 83%; in assay [3] it was 94.9%; in assay [4] it was 72.4%; in assay [5] it was 74.3%; in assay [6], 102%. Further, the growth in assay [7] was 81.3%.
With `COc1cc(-c2ccc3cc(OC)c(OC)c(OC)c3c2)cc(OC)c1OC`, the growth was 50.7% in assay [1]; -16.7% (active) in assay [2]; 47.3% in assay [3]; 49.4% in assay [4]; 54.1% in assay [5]; 37.5% in assay [7].
As for `CCC12CCC3c4ccc(O)cc4CCC3C1CC(O)C2O` (stereo not given), the growth in assay [1] is 93.9%; in assay [2] it was -2.42% (active); in assay [3], 43%; in assay [4], 75.5%; in assay [5] it was 64.6%; in assay [6], 75.9%. Further, the growth in assay [7] was 53.5%.
